Measured values taken from PubChem BioAssay AID588492 (Sanford-Burnham Center for Chemical Genomics, 2011).
Among all 360,000 compounds or so, about 2,300 (0.64%) were called active.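 Rule for the calls: active = compounds giving at least 50% protection of heart cells from peroxide-induced death in the single-dose screen, raw or plate-pattern-corrected value; inactive = the rest.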 What follows is part of a selection rich in actives, with near analogues and random picks from the rest.

assay: cardioprotection against H2O2-induced cell death, primary screen, uHTS, H9c2 cells, ATPLite luminescence (AID 588492); conditions: H9c2 cardiomyocytes, H2O2 injury protection, 2 h, at 20 µM, active compounds read high;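 note: 0% = DMSO wells with peroxide and 100% = DMSO wells without peroxide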

| SMILES | protection from H2O2 cell death |
| --- | --- |
| O=C(NCc1cccs1)C(=O)NCC1OCCCN1S(=O)(=O)c1ccc(F)cc1 (stereo unspecified) | 6% (inactive) |
| CCCCNc1ccc(C(=O)Nc2cccc(C)n2)cc1[N+](=O)[O-] | -6% (inactive) |
| COc1ccc(NC(=O)CCS(=O)(=O)c2cc3c(cc2Cl)NC(=O)CO3)cc1OC | 7.8% (inactive) |
| CC(=O)Nc1ccc(-c2cn3cccnc3n2)cc1 | -2% (inactive) |
| CCOC(=O)Cc1csc(SCc2cc(=O)oc3cc(O)ccc23)n1 | 55.7% (active) |
| Oc1ccccc1C=NC1CCCCC1N=Cc1ccccc1O (stereo unspecified) | 7.8% (inactive) |
| CC(=O)c1cccc(-c2cnc3c(NC=O)cc(-c4ccccc4Oc4ccccc4)cn23)c1 | -13.2% (inactive) |
| Cc1cc(NC(=O)OC(C)C)ccc1-c1ccc(NC(=O)OC(C)C)cc1C | 0.3% (inactive) |
| Cc1cc2c3ccccc3[nH]c(=O)n2n1 | 2.8% (inactive) |
| Cc1c(C(=O)Nc2ccccc2Cl)oc2ccc(S(=O)(=O)N3CCC4(CC3)OCCO4)cc12 | 0.9% (inactive) |
| Cn1cccc1C(=O)NC(=O)COC(=O)Cc1coc2ccc3ccccc3c12 | -3.6% (inactive) |
| Cn1c2ccc(F)cc2c2nnc(NN)nc21 | 56.4% (active) |
| O=C(CCCCO)c1ccc(O)c(Cl)c1 | 15.5% (inactive) |
| Cc1ccc(S(=O)(=O)N2CCCCC2)cc1NC(=O)c1cccnc1 | 12% (inactive) |
| COc1ccc2c(c1)c(=Cc1ccc(N(C)C)cc1)c1cc(-c3ccccc3)[n+](C)n12 | -20% (inactive) |
| CC1(C(=O)OCC(=O)Nc2ncc(Cl)cc2Cl)CC1(Cl)Cl (stereo unspecified) | -1.6% (inactive) |
| Cc1ccc2c(CSc3nncs3)cc(=O)oc2c1 | -3.2% (inactive) |
| NC(=O)c1ccccc1N=Cc1ccc2ccccc2c1 | 0.6% (inactive) |
| Cc1cc(C)c(S(=O)(=O)c2ccc(F)cc2C)c(=O)[nH]1 | 11.1% (inactive) |

| SMILES | protection from H2O2 cell death |
| --- | --- |
| CCOc1cc(-c2cc(-c3ccc(NC(C)=O)cc3)nc(N)c2C#N)ccc1O | 65.8% (active) |
| C[C@H]1Cn2cnc(C(=O)N[C@H](C)c3ccccc3)c2C(=O)N1 | 7.3% (inactive) |
| O=C(NCC(=O)N(Cc1cccs1)C(C(=O)NC1CCCCC1)c1ccco1)c1cccs1 (stereo unspecified) | 68.2% (active) |
| CCOC(=O)c1ccc(NC(=O)c2nc[nH]c2C(=O)NCc2ccccc2)cc1 | 21.8% (inactive) |
| Cc1cc2c(cc1S(=O)(=O)CCC(=O)NCc1ccccc1)OCC(=O)N2 | 2.9% (inactive) |
| COc1ccc(CNC(=O)c2ccc(NS(=O)(=O)c3ccc4[nH]c(=O)[nH]c4c3)cc2)cc1OC | 0.1% (inactive) |
| Cc1ccc(C)c(C(=O)COC(=O)Cn2[nH]c(=O)c3ccccc3c2=O)c1 | 82% (active) |
| O=C(NCCN1C(=O)S/C(=C\c2cccnc2)C1=O)c1ccc(S(=O)(=O)N2CCCC2)cc1 | 0.9% (inactive) |
| CC12CCC(=O)N1C(C(=O)Nc1ccc(F)c(F)c1F)CS2 (stereo unspecified) | 0.6% (inactive) |
| O=C(c1ccncc1)N1CCN(S(=O)(=O)c2cc(C(F)(F)F)cc(C(F)(F)F)c2)CC1 | -1.3% (inactive) |
| CN(Cc1ccccc1F)c1cc2c(c3c1ccn3C)C1CCC2O1 (stereo unspecified) | -4.4% (inactive) |
| Cc1cccc(N(C(=O)c2csnn2)C(C(=O)NCc2ccccc2)c2ccncc2)c1 (stereo unspecified) | 2.2% (inactive) |
| CCOC(=O)Cc1csc(NC(=O)COc2ccc3c(C)cc(=O)oc3c2)n1 | 71.2% (active) |
| CN(C)CCNc1ccc(-c2n[nH]c(=O)c3ccccc23)cc1[N+](=O)[O-] | 61.1% (active) |
| COC(=O)C1=C(C)NC(=O)/C1=C/c1ccc(CNS(=O)(=O)c2ccc(C)cc2)o1 | 2.9% (inactive) |
| COc1ccc(S(=O)(=O)NCCc2cc3ccc(C)c(C)c3[nH]c2=O)cc1 | -9.7% (inactive) |
| COc1cccc2sc(NNC(=O)c3nc4ccccc4s3)nc12 | 53.7% (active) |
| CC(=O)c1ccc(-c2cnc3c(NC=O)cc(-c4cccc(NS(C)(=O)=O)c4)cn23)cc1 | 64.4% (active) |
| Cc1ccc(OCCOCCOc2ccc(Br)cc2/C=N\NC(=O)c2ccncc2)cc1 | 6.5% (inactive) |

| SMILES | protection from H2O2 cell death |
| --- | --- |
| COc1ccc(-c2nc3n(c2Br)CCC3)cc1 | -13.5% (inactive) |
| CCCC(=O)Nc1ccc2c(c1)nc1n2CCSC1 | -7.4% (inactive) |
| COc1cccc(C2c3[nH]c4ccccc4c3CCN2Cc2cccc(C)n2)c1 (stereo unspecified) | -1.8% (inactive) |
| Cc1ccc(NC(=O)C(C)OC(=O)Cc2c[nH]c3ccccc23)cc1S(=O)(=O)N1CCOCC1 (stereo unspecified) | -2.5% (inactive) |
| CCOC(=O)N1CCN(Cc2oc(CO)cc(=O)c2O)CC1 | 13% (inactive) |
| O=C(CSC1=Nc2ccccc2C2=NC(c3ccccc3)C(=O)N12)NCC1CCCO1 (stereo unspecified) | 29.7% (inactive) |
| COc1ccc(Cl)cc1NC(=O)CCS(=O)(=O)c1cc2c(cc1C)NC(=O)CO2 | 54.6% (active) |
| CC(=O)Nc1ccc(-c2csc(NC(=O)Nc3ccccc3)n2)cc1 | 50.5% (active) |
| Cc1cccn2c(=O)nc(SCC(=O)NCc3ccccc3Cl)nc12 | -5.6% (inactive) |
| CC(=O)c1cccc(-c2cnc3c(NC=O)cc(-c4ccc(N5CCN(C)CC5)cc4)cn23)c1 | 0.9% (inactive) |
| CC(C)C1CCN(C(=O)C2CCC(=O)N(C3CCCCCC3)C2)CC1 (stereo unspecified) | -2.1% (inactive) |
| Cc1ccc(N/C(N)=N/c2nc(C(F)(F)F)cc(C(F)(F)F)n2)cc1 | -14.8% (inactive) |
| CCN(CC)CCCNC(=O)c1c(O)c2cc(F)cc3c2n(c1=O)C(C)CC3 (stereo unspecified) | 22.2% (inactive) |
| Cc1nn(Cc2ccccc2Cl)c(C)c1NC(=O)Cn1nc([N+](=O)[O-])c(Cl)c1C | 15.4% (inactive) |
| Cc1ccccc1N(C(=O)CNC(=O)c1cccs1)C(C(=O)NC1CCCC1)c1ccncc1 (stereo unspecified) | 1.9% (inactive) |
| O=S(=O)(Nc1ccc2ccccc2c1)N1CCCCC1 | -4% (inactive) |
| Cn1c2c(c(=O)n(C)c1=O)C(c1cccc([N+](=O)[O-])c1)Nc1ccccc1O2 (stereo unspecified) | 61.2% (active) |
| COc1ccc(N2CCN(C(=O)COc3ccc4c(C)cc(=O)oc4c3)CC2)cc1 | 19.4% (inactive) |
